Test results taken from PubChem BioAssay (NCI).
Values joined by “and” are separate entries in the source; they are usually repeats but may differ in a detail not shown here. Identical values can stand only once. Compounds without any hit were thinned out: in the full panel of roughly 83,000, 20% have a hit.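 Treatment: one concentration, 48 hours, 96-well format. Scoring: percent growth, with anything below 10 considered active.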 A number with no mark means an inactive call. Active and inactive are the calls of the source.

Tested on: SNB-75 CNS
Assay: NCI-60 one-dose screen, 48 h (100 = growth as untreated, 0 = no growth, -100 = all killed)
Conditions: 10 µM unless noted
Method: Growth inhibition of the SNB-75 human tumor cell line is measured as a screen for anti-cancer activity. Cells are grown in 96 well plates and exposed to the test compound for 48 hours. Compounds are tested at a single concentration, which is 10^-5 M for most compounds. The reported endpoint is percent growth (GI% or GIPRCNT), where numbers from 0 - 100% represent growth inhibition, and numbers from -100% - 0 represent cell death. For example, a value of 40 represents 60% growth inhibition. A value of 0 means no net growth occurred over the course of the experiment. A value of -40 indicates 40% of cells at the beginning of the experiment died by the end of the experiment. A value of -100 means all cells are dead at the end of the experiment.
NCI-60 Human Tumor Cell Lines Screen was performed using the standard one-dose NCI protocol, which is described in more detail at https://dtp.cancer.gov/discovery_development/nci-60/default.htm.
Compounds with GIPRCNT values below 10 were considered active. Activity score was based on GIPRCNT using the following formula: […]
Score is 0 for GIPRCNT values of 100 or above, 50 for GIPRCNT values of 0, and 100 for GIPRCNT values of -100.

SMILES	growth
CCCCCCC(C)CC1=C(O)c2ccccc2C(=O)C1=O (stereo not given)	61.6%
CC(=O)Oc1ccc(C2(c3ccc(OC(C)=O)cc3)C(=O)Nc3ccccc32)cc1	85.3% and 158%
O=C(O)c1c2c(nc3ccccc13)Cc1ccccc1-2	99.6% and 101%
COCCCNC1=C(C#N)C(=O)NC(c2cccs2)S1 (stereo not given)	83.2%
CCOC(=O)c1ccncc1	108%
O=C(O)COc1ccccc1F	94.4%
O=S(=O)(O)c1ccc2cc(O)ccc2c1	93.6%
CC(=O)Nc1ccc2oc(=O)ccc2c1	89%
C(=N\OCCc1ccccc1)/c1ccccn1	117% and 86.2%
O=C(OCc1ccccc1)c1ccccc1	98.7%
O=C1c2cccnc2-c2ncccc21	93.8% [100 µM]
CC(C)=NOC(C)C(=O)O (stereo not given)	97.9%
CCCCOC1NC(=O)NC(=O)C1(F)C(=O)OCC (stereo not given)	78% and 81.8%
COC(=O)c1nc(N)nc(C(=O)OC)c1C(=O)c1ccc(F)cc1	99.1%
Cc1ccc([N+](=O)[O-])cc1Br	104%
CN(C)C(=N)N=C(N)N	101% and 114%
Cc1cc(=NO)cc(C)n1O	92.6%
O=C(c1ccncc1)c1c(Cc2ccccc2)ccc2ccccc12	90.4%
COC(=O)c1cc(C(=O)OC)cc([N+](=O)[O-])c1	72.5%
N=C(N=C(N)N)N1CCOCC1	90.5% and 89.8%

SMILES	growth
CCN(CC)Cc1cc2[nH]c3c4ccc(Cl)cc4ncc3c2cc1OC	74.9% and 84.7%
Nc1ccccc1SC1CC(=O)N(c2ccc(I)cc2)C1=O (stereo not given)	79.8%
O=C(N=C1C(=O)C2(CCCCC2)C2(N=C(c3ccccc3)OC2=O)C12CCCCC2)c1ccccc1 (stereo not given)	85.2%
CN(C)CC(CN(C)C)C(O)c1ccccc1 (stereo not given)	94.5%
CCOC(=O)c1ccc(N2C(=O)C(Cl)(c3ccccc3)C2c2ccco2)cc1 (stereo not given)	82.3%
Cc1ccc(S(=O)(=O)n2ccnc2)cc1	87.6%
CCOP(C)(=O)/C(Cc1ccc(OC)c(OC)c1)=N\O (stereo not given)	88.7%
CC(=O)Oc1cc(C(C)C)c(OCCN(C)C)cc1C	102% and 89.9%
Cc1nc(Nc2ccc(Cl)cc2)c2cnn(-c3ccccc3)c2n1	86.6%
CNc1ccc(Cl)cc1S(=O)(=O)c1ccccc1[N+](=O)[O-]	73.4% and 11.4%
COc1ccc(S(=O)(=O)c2ccc(F)cc2)cc1	101%
O=C1C2=C(Nc3cc(Cl)ccc3N2)OC1c1c[nH]c2ccc(COc3ccccc3)cc12 (stereo not given)	-2.61% (active)
COc1ccc2nccc(Cl)c2c1	91.1%
Oc1ccc(O)c(-c2ccccc2)c1	58.2%
O=C1c2ccccc2C(c2ccccc2)C1c1ccccc1 (stereo not given)	63.5%
O=C(O)C#Cc1ccc(Cl)cc1	85.6%
CSc1nc(N)c(N)c(N)n1	97.5%
CCNCc1ccccc1	102%
CCn1c2ccc(N(C)C)cc2c2cc(N(C)C)ccc21	99.3%
OC1CCCN(Cc2ccccc2)C1 (stereo not given)	113%
